PfHsp90 yeast 2: growth inhibition of yeast expressing Plasmodium Hsp90. S. cerevisiae expressing PfHsp90, BacTiter-Glo ATP, 48 h; yeast lacking PDR1 and PDR3 efflux regulators. inhibition, % at 9.4 µM. hit rate 0.32% among 310,000;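 active = every replicate shows inhibition above about 80%, whatever the replicate mean, limit read from the data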;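 also: 0% = DMSO neutral controls and 100% = 20 µM radicicol positive controls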
NALP1 inh: blocks the NALP1 inflammasome reconstituted in yeast; AID 2071; inhibition, % at 10 µM; S. cerevisiae NALP1/ASC/caspase-1 growth, X-gal OD620, 72 h; hit rate 0.61% among 280,000; in the data active = inhibition mostly above about 24%, no sharp cut-off; inactive = mostly below about 32%
TIM10 inh: TIM10 yeast growth inhibition | hit rate 1.4% among 330,000 | AID 463195 | S. cerevisiae TIM10 strain growth, BacTiter-Glo luminescence, 24 h | inhibition, % at 10 µM;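 active = inhibition of 40% or more at the single tested concentration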;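 also: wild-type TIM10 isogenic control strain grown at permissive 25 °C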
tim23-1 inh: growth inhibitors of tim23-1 mutant yeast; hit rate 1.3% among 330,000; inhibition, % at 20 µM; S. cerevisiae tim23-1 growth, BacTiter-Glo luminescence, 24 h; AID 463212;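 active = growth inhibition of the mutant yeast at or above 50%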;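 also: temperature-sensitive mutant grown at 25 °C; plate controls were DMSO-treated mutant yeast for no effect and medium wells lacking yeast for full effect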
NLRP3 yeast inh: NALP3 inhibition in yeast | Yeast reconstituted NLRP3/ASC/caspase-1, beta-gal luminescence, 24 h | inhibition, % at 10 µM | hit rate 0.39% among 330,000;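 active = inhibition of 50% or more; inactive = inhibition below 50%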;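 also: plate controls were induced DMSO wells for no effect and uninduced yeast grown without galactose for full effect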
tim10-1 inh: tim10-1 yeast growth inhibition. hit rate 2.2% among 330,000. S. cerevisiae tim10-1 ts strain growth, BacTiter-Glo, 24 h. inhibition, % at 20 µM;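 active = inhibition of at least 40%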;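 also: mutant grown at 25 °C; 0% = DMSO wells with yeast and 100% = wells holding no yeast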
Active calls of the source: *; / = not tested or not shown. Compounds with a hit are over-represented: about 4.1% of the library has one in this group of screens.

SMILES	PfHsp90 yeast 2	NALP1 inh	TIM10 inh	tim23-1 inh	NLRP3 yeast inh	tim10-1 inh
O=C(COC(=O)Cc1ccccc1)NC12CC3CC(CC(C3)C1)C2	7.6	24.2*	18.2	39.1	-6.1	30.7
CC(C)(C)C(O)C(Oc1ccc(Cl)cc1)n1cncn1 (stereo not given)	101.8*	24.0	-85.2	-201.0	5.0	-68.3
COC(=O)C1=C(c2cccc(C#N)c2)C[C@@H]2CC[C@H]1N2C(=O)NC1Cc2ccccc2C1	-0.2	/	-0.3	20.8	0.4	6.7
COC(=O)C1=C(c2ccc(F)cc2F)C[C@@H]2CC[C@H]1N2C(=O)N1CCC(O)CC1	13.0	/	-3.8	-3.7	11.7	6.9
Cc1ncc([N+](=O)[O-])n1CCOC(N)=O	0.8	-49.4	-6.6	7.1	10.9	5.0
O=C(O)c1cc[c]([Hg][Cl])cc1	-15.7	/	-5.1	4.0	10.7	-12.0
CCOC(=O)c1c(-n2c(C)cc(C=C3C(=O)NC(=S)NC3=O)c2C)sc2c1CCCC2	108.6*	22.0	28.6	43.6	3.9	30.0
Cn1c(O)c(C(=Nc2ccc(F)cc2)c2ccccc2Cl)c(=O)n(C)c1=O	106.2*	23.2	-4.0	21.5	19.6	-11.8
O=[N+]([O-])/C=C/c1c(Cl)cccc1Cl	144.8*	/	/	/	/	/
CCOc1cc(CNCCc2c[nH]c3ccccc23)cc(Cl)c1OCC	3.3	53.6*	24.0	35.8	19.5	31.6
CCCCCCC(Cl)(Cn1ccnc1)c1ccccc1 (stereo not given)	101.4*	/	-123.1	-217.3	22.5	-39.2
CCN(CC)CCO	11.7	/	-0.8	7.1	0.6	0.8
C[N+](C)(N)CCOC(=O)C(O)(c1ccccc1)C1CCCCC1 (stereo not given)	-12.3	/	4.4	-5.8	6.2	4.3
CC[C@H](C)/C=C(C)/C=C/C1=CC2=C(Cl)C(=O)[C@](C)(OC(C)=O)C(=O)C2=CO1	105.1*	/	20.9	34.3	-6.1	17.9
Clc1ccc(COC(Cn2ccnc2)c2ccc(Cl)cc2Cl)c(Cl)c1 (stereo not given)	81.1*	23.2	-66.4	36.1	23.8	-6.6
CC(=O)OC1C(=O)OCC23CCC4(C)OC4C2OC2CC(OC(=O)C=CC=CC(=O)OCCC1C)C3(C)C21CO1 (stereo not given)	131.0*	/	/	/	/	/
COC(=O)C(O)(c1ccc(N(C)C(=O)OC(C)C)cc1)C(F)(F)F (stereo not given)	-6.5	16.1	6.2	19.5	1.2	18.1
Cc1cc(=O)oc2cc(OCC(=O)N3C[C@H]4C[C@@H](C3)c3cccc(=O)n3C4)ccc12	9.1	15.8	-1.5	-3.6	12.8	-14.7
COC(=O)C1=CO[C@@H](C)[C@@H]2CN(CCc3c[nH]c4ccccc34)CC[C@H]12	15.5	/	4.4	4.9	10.6	7.0
Brc1ccc2c(c1)C(OC1CN3CCC1CC3)c1ccccc1CS2 (stereo not given)	16.9	57.3*	38.1	24.4	7.3	31.6
CCN(CC)c1ccc(/C=C/[N+](=O)[O-])cc1	12.0	-12.2	4.3	43.6	11.3	-7.0
CC(O)C1C=CC=CC(=O)OC2CC3OC4C5OC5(C)CCC4(COC(=O)C4OC4(C)C(O)CO1)C2(C)C31CO1 (stereo not given)	-4.3	/	/	/	/	/
COC(=O)C1=C(c2ccc(OC)c(OC)c2)C[C@@H]2CC[C@H]1N2C(=O)N1CCOCC1	-8.7	/	0.4	5.9	8.7	7.5
CC(C(=O)c1ccc(Cl)cc1Cl)n1cncn1 (stereo not given)	0.9	20.9	0.1	0.1	9.7	20.2
Cc1cccc(N=C2c3cc([N+](=O)[O-])ccc3-c3c2cc([N+](=O)[O-])cc3[N+](=O)[O-])c1	107.3*	/	/	/	/	/
SMILES	PfHsp90 yeast 2	NALP1 inh	TIM10 inh	tim23-1 inh	NLRP3 yeast inh	tim10-1 inh
Cc1cnc[nH]1	21.1	/	3.1	-3.3	5.6	0.5
COc1ccc(CCN)cc1O	-1.4	/	2.2	10.8	26.6	10.9
Cc1ccccc1NC(=O)c1cc(-c2ccccc2)n(CCCN2CCOCC2)c1C	/	5.9	-0.5	16.7	8.6	25.1
Cc1ccc(-c2nc3ccccc3c(=O)n2-c2ccncc2)cc1	17.8	25.1	19.9	33.2	26.0	18.1
CC(=NNC(=S)N1CC2CCC(CC2)C1)c1nccs1	121.4*	/	/	/	/	/
Cc1ccc(NC(=O)c2cc(-c3ccccc3)n(CCCN3CCOCC3)c2C)cc1	/	37.3*	19.5	20.9	10.6	16.8
CC1CC(OC(=O)c2ccccc2)(c2ccccc2)C(C)CN1C (stereo not given)	-2.9	33.3*	5.6	13.2	13.9	4.9
O=C1C=CC(=O)C2C1C1(Cl)C(Cl)=C(Cl)C2(Cl)C1(Cl)Cl (stereo not given)	91.9*	/	/	/	/	/
CCCNC(=O)N1[C@H]2CC[C@@H]1C(C(=O)OC)=C(c1ccc3ccccc3c1)C2	24.1	/	-2.6	10.0	9.4	23.9
CCCCOc1ccc(CCN)cc1Cl	-10.3	47.5*	3.2	1.8	41.0	4.2
CNC(=O)N(C)c1ccc(C(O)(C(=O)OC)C(F)(F)F)cc1 (stereo not given)	-7.7	42.3*	4.3	0.4	0.9	-2.4
CCn1nc(-c2cccs2)nc2c(=O)n(C)c(=O)nc1-2	107.7*	33.1*	/	/	/	/
CNC(=O)Oc1ccc2ncccc2c1	-4.9	51.5*	-12.6	-12.4	6.9	-10.0
Fc1ccc(CCNCc2cccc(Cl)c2)cc1	-0.7	40.6*	9.7	7.9	14.2	4.6
CC(=O)OC1(C)CC(C)C(=O)C(C(O)CC2CC(=O)NC(=O)C2)C1 (stereo not given)	105.2*	/	/	/	/	/
CCOc1ccc(-n2c(-c3cccs3)nc3ccccc3c2=O)cc1	-8.6	3.1	8.7	-3.8	3.3	-2.1
CCCCCCn1c(O)c(C=NCCCn2ccnc2)c(=O)[nH]c1=O	-9.6	/	-9.4	11.0	16.6	12.4
Cc1ccc(CN2CCCC(C(=O)c3sccc3C)C2)o1 (stereo not given)	7.6	14.3	4.1	-2.2	5.5	5.4
COC(=O)C1=C(c2ccc(OC(F)(F)F)cc2)C[C@@H]2CC[C@H]1N2C(=O)NCCc1ccccc1	12.8	/	-1.4	34.8	10.6	16.1
CC1CN1P1(=O)OCC(C)([N+](=O)[O-])CO1 (stereo not given)	-3.9	/	/	/	/	/
O=c1c2ccccc2nc(-c2ccc(-c3ccccc3)cc2)n1-c1ccncc1	107.0*	38.0	-68.7	-66.4	20.2	-17.3
CC=C(CC)C1(CC)C(=O)NC(=S)NC1=O	-22.7	/	/	/	/	/
Cc1c(C)c2ccc(OCC(=O)N3C[C@H]4C[C@@H](C3)c3cccc(=O)n3C4)cc2oc1=O	-2.6	40.3*	-9.9	-1.3	10.6	-9.5

Screens: PubChem, several laboratories
